Screening data (PubChem BioAssay)
Peg3 promoter = Peg3 promoter-driven luciferase inhibitors, primary screen, cell-based, HeLa, luciferase luminescence | HeLa PEG-Prom luciferase reporter, overnight | inhibition, % at 20 µM | 360,000 compounds, 1.7% hits | AID 588405, 2011;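 active = inhibition of at least 50% at 20 µM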
CF NFkB block = inhibitors of PAF-induced NF-kB signaling, primary screen, cell-based, GFP fluorescence, uHTS; 360,000 compounds, 0.86% hits; inhibition, % at 5 µM; KKLEB NF-kB-GFP reporter, GFP fluorescence overnight;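 active = at least 50% inhibition at 5 µM, scaled per plate between neutral and stimulator controls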;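 also: PAF is a Pseudomonas aeruginosa culture filtrate used as stimulus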
TWEAK-Fn14 inh = inhibitors of TWEAK-Fn14 signaling, primary screen, luciferase reporter cells, uHTS | 360,000 compounds, 2% hits | TWEAK-stimulated Fn14 reporter cells, luciferase luminescence, 8 h | inhibition, % at 10 µM | AID 1159606, 2016; in the data active = inhibition above about 50%
KKLEB cytotox = cytotoxicity in KKLEB CF airway cells, primary screen, cytotoxicity control for CF NF-kB inhibitor project, cell-based, uHTS, fluorescence assay plates | KKLEB CF airway cells viability, ATPlite luminescence, overnight; stronger effect = lower value; cells stimulated with P. aeruginosa culture filtrate | activity change (cytotoxicity), % at 5 µM | 360,000 compounds, 0.36% hits | AID 602141, 2011;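 active = corrected activity change at or below -50% at 5 µM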
HIF-2a block = HIF-2a reporter inhibitors, primary screen, luminescence, 786-0 RCC cells | 786-0 RCC cells HIF-2a reporter, luciferase luminescence, overnight | inhibition, % at 18.8 µM | 360,000 compounds, 0.72% hits | AID 624352, 2012;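 active = inhibition of the luminescence signal of 40% or more relative to plate controls, in a single-dose primary screen at 18.75 µM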
TROY NFkB inh = inhibitors of TROY-driven NF-kB signaling, primary screen, Q293 LMP1-TROYcd cells, NF-kB luciferase, uHTS; Q293 LMP1-TROYcd NF-kB luciferase reporter, 4 h; inhibition, % at 10 µM; 360,000 compounds, 0.98% hits; AID 1347056, 2019;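 active = compounds whose plate-normalised and pattern-corrected inhibition of the luciferase reporter signal at the single screening dose is 50% or more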
CF NFkB inh conf = inhibitors of PAF-induced NF-kB signaling, retest, confirmation, cell-based, GFP fluorescence, single concentration | shares compounds with CF NFkB block | KKLEB CF airway cells, overnight | inhibition, % at 5 µM | 1,300 compounds, 64% hits | AID 602472, 2012; in the data active = inhibition above about 40%;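 also: stimulus PAF is a Pseudomonas aeruginosa filtrate and not platelet activating factor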
Mdm2-MdmX confirm = retested Mdm2-MdmX interaction blockers, confirmation, cell-based, luminescence, single concentration, set 2 | inhibition, % at 8 µM | 740 compounds, 99% hits | SaOS-2 split-luciferase Mdm2/MdmX complementation | shares compounds with HIF-2a block;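 active = mean inhibition of the luminescence signal across two replicates at or above 26 percent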
Target sequence (O15151 whole entry, looked up): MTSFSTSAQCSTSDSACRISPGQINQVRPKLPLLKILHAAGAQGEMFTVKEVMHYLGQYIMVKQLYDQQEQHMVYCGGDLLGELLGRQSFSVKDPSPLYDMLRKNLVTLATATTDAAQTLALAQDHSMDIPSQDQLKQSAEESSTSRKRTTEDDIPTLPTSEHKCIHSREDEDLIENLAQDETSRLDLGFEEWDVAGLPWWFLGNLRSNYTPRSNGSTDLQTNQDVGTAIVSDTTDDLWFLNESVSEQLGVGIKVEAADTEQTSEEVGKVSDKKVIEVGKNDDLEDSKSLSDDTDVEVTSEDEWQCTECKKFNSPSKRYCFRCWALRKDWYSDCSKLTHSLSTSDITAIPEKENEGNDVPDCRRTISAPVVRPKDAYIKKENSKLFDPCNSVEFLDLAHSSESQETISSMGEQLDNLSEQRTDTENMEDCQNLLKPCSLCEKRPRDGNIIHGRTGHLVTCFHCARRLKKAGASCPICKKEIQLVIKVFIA
Target sequence (Q00987 whole entry, looked up): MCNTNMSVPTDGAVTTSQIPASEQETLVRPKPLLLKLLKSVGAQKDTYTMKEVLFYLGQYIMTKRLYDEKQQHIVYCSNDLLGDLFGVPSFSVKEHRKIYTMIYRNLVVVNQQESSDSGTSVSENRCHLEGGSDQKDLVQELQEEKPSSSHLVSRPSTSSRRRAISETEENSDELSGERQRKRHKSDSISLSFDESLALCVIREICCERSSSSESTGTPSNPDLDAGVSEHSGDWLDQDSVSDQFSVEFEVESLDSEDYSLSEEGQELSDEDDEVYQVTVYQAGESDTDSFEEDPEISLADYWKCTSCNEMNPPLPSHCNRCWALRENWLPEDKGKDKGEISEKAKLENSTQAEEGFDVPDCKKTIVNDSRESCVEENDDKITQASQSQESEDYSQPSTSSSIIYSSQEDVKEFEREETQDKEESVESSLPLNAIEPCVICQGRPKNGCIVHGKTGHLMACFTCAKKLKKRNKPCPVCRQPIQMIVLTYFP
HIF-2a conf = HIF-2a reporter inhibitor retest, confirmation, luminescence, 786-0 RCC cells; shares compounds with HIF-2a block; inhibition, % at 18.8 µM; 1,800 compounds, 56% hits; HIF-2a luciferase reporter luminescence, overnight; AID 651580, 2012;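 active = mean inhibition across four replicates of at least 40 percent at the single tested concentration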
HIF-1a cs = HIF-1a luciferase reporter signal reduction – MiaPaCa-2 cells, single concentration, counter-screen for HIF-2a inhibitor project, confirmation; AID 651589, 2012; shares compounds with HIF-2a block; inhibition, % at 18.8 µM; MiaPaCa-2 HIF-1a luciferase reporter, desferoxamine, overnight; 1,800 compounds, 72% hits;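 active = mean inhibition of the reporter signal across four replicates at the single tested dose of 50% or more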
Hits are given with their value; . = inactive; / = no result given. Only some compounds are listed: those with a hit (about 4% of all), similar ones and a draw of the others.

SMILES | Peg3 promoter | CF NFkB block | TWEAK-Fn14 inh | KKLEB cytotox | HIF-2a block | TROY NFkB inh | CF NFkB inh conf | Mdm2-MdmX confirm | HIF-2a conf | HIF-1a cs
CCCn1c(C)cc(C(=O)Cn2nnc3ccccc3c2=O)c1C | . | . | . | . | . | . | / | / | / | /
CC1=CC(C)(C)Nc2ccc(OC(=O)CN3C(=O)c4ccccc4C3=O)cc21 | 102 | 51 | 89 | . | 88 | . | . | / | 88 | 96
CCOC(=O)COc1ccc2ccccc2c1/C=C/[N+](=O)[O-] | 107 | 62 | . | . | 90 | . | 107 | / | 86 | 104
CCC(C)[C@H](NC(=O)C1CC(=O)N(c2ccc3c(c2)OCCO3)C1)C(=O)N1CCCCC1 (some centres undefined) | . | . | . | . | . | . | / | / | / | /
CCCCOc1ccc(/C=N/NC(=O)c2nnn(-c3nonc3N)c2C)cc1 | . | . | . | . | . | . | / | / | / | /
COc1ccc(C(O)c2ncc(-c3ccccc3OC)[nH]2)cc1F (centres undefined) | . | . | . | . | . | . | / | / | / | /
COc1ccc2[nH]c(=O)c3c(c2c1)OC(C)(C)C=C3 | . | 86.5 | . | . | . | . | 97.6 | 98.5 | / | /
CN(c1ncnc(N)c1[N+](=O)[O-])C1CCCCC1 | . | 84 | 81 | . | . | 52 | 93 | 87 | / | /
COc1cccc(CC(=O)OCC(=O)NC(Cc2ccccc2)C(C)=O)c1 (centres undefined) | . | . | . | . | . | . | / | / | / | /
Cn1ncc2c(O/N=C(\N)c3ccc(C(C)(C)C)cc3)ncnc21 | 112.2 | 57.9 | 99.6 | . | 93.1 | . | 87.8 | 103.0 | 98.3 | .
CCCCN(c1ccccc1)c1ncnc(N)c1[N+](=O)[O-] | . | 76 | 83 | . | . | . | 93 | 86 | / | /
CCCCn1c(=O)[nH]c(=O)c2c1nc(Cn1ncc(Cl)c(Cl)c1=O)n2CCC | 104 | 103 | 94 | -81 | 96 | 71 | / | 103 | 71 | 97
CCOC(=O)C1=CCN(S(=O)(=O)c2ccc(F)cc2)C1c1ccc(F)cc1 (centres undefined) | / | / | / | / | . | / | / | / | / | /
Nc1nc(N)nc(-c2cc(O)ccc2O)n1 | . | 54 | . | . | . | . | 72 | 101 | / | /
CN(C(=O)Cn1cc([N+](=O)[O-])ccc1=O)C1CCCCC1 | . | . | . | . | . | . | / | / | / | /
CC(=O)c1ccc(Nc2nc(C(N)C(C)C)cs2)cc1 (centres undefined) | . | . | . | . | . | . | / | / | / | /
O=C(CCl)N=c1sccn1Cc1ccccc1Cl | . | 77.9 | . | -67.9 | . | . | / | 102.7 | / | /
O=C(Cc1ccccc1)Nc1ccc(NC(=O)c2ccco2)cc1Cl | . | . | . | . | . | . | / | / | / | /
COc1ccc2cc3c(N)nn(C(=O)c4ccc(F)cc4)c3nc2c1 | . | 63 | 55 | . | . | . | 72 | 91 | / | /
O=C(CSc1n[nH]c(-c2ccco2)n1)Nc1ccccc1Cl | . | . | . | . | . | . | / | / | / | /
CC1(C)OC(=O)C2=C(C[C@@H](CCOCc3ccccc3)O[C@@H]2c2ccc(F)cc2)O1 | / | / | . | / | . | . | / | / | / | /
COc1cc(/C=C/C(=O)c2ccc(O)cc2)ccc1OCC#N | 97.2 | 65.2 | 70.8 | . | 51.3 | . | . | / | . | 100.2
Cc1cc(C2(c3ccc(O)c(C)c3)C(=O)Nc3ccccc32)ccc1O | 80.0 | . | . | . | 44.9 | . | / | / | . | 69.3
